TIM10 inh: inhibits growth of TIM10 yeast strain | S. cerevisiae TIM10 strain growth, BacTiter-Glo luminescence, 24 h | inhibition, % at 10 µM | 330,000 compounds, 1.4% hits;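 active = inhibition of 40% or more at the single tested concentration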;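 note: wild-type TIM10 isogenic control strain grown at permissive 25 °C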
tim23-1 inh: growth inhibitors of tim23-1 mutant yeast. S. cerevisiae tim23-1 growth, BacTiter-Glo luminescence, 24 h. inhibition, % at 20 µM. 330,000 compounds, 1.3% hits;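 active = growth inhibition of the mutant yeast at or above 50%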;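 note: temperature-sensitive mutant grown at 25 °C; plate controls were DMSO-treated mutant yeast for no effect and medium wells lacking yeast for full effect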
tim10-1 inh: inhibits growth of tim10-1 mutant yeast | S. cerevisiae tim10-1 ts strain growth, BacTiter-Glo, 24 h | inhibition, % at 20 µM | 330,000 compounds, 2.2% hits | AID 463190;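 active = inhibition of at least 40%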;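 note: mutant grown at 25 °C; 0% = DMSO wells with yeast and 100% = wells holding no yeast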
NALP1 inh: inhibitors of NALP1 inflammasome in yeast. S. cerevisiae NALP1/ASC/caspase-1 growth, X-gal OD620, 72 h. inhibition, % at 10 µM. 280,000 compounds, 0.61% hits. AID 2071; in the data active = inhibition mostly above about 24%, no sharp cut-off; inactive = mostly below about 32%
SKKanGAS inh: SKKanGAS growth inhibition. S. pyogenes SKKanGAS, kanamycin growth, BacTiter-Glo, 6 h. inhibition, % at 7.5 µM. 300,000 compounds, 1.3% hits;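 active = mean replicate score, as percent of positive control median, at least 50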;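 note: strain carries kanamycin resistance gene driven by streptokinase promoter and grows in 40 µg/ml kanamycin; loss of luminescence reflects streptokinase promoter inhibition or plain growth inhibition; 0% = median of DMSO wells and 100% = positive control at its reference dose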
NLRP3 yeast inh: inhibitors of NALP3 inflammasome in yeast; inhibition, % at 10 µM; 330,000 compounds, 0.39% hits; AID 2825; Yeast reconstituted NLRP3/ASC/caspase-1, beta-gal luminescence, 24 h;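 active = inhibition of 50% or more; inactive = inhibition below 50%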;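 note: plate controls were induced DMSO wells for no effect and uninduced yeast grown without galactose for full effect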
tim10-1 conf: confirmation of tim10-1 mutant yeast growth inhibitors. shares compounds with tim10-1 inh. S. cerevisiae tim10-1 ts strain growth, BacTiter-Glo, 24 h. inhibition, % at 20 µM. 7,400 compounds, 56% hits. AID 463213;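 active = inhibition of yeast growth at or above a set limit in either of two repeat tests at 20 µM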;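 note: tim10-1 mutant grown at permissive 25 °C to find synthetic lethal compounds; 0% = DMSO yeast wells and 100% = medium wells without yeast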
* hit, by the source's call. Most compounds without a hit are left out; they make up all but 4.9% or so of the library.

`CN(Cc1ccccc1)C(=O)c1[nH]cnc1C(=O)Nc1ccon1` gave TIM10 inh -6, tim23-1 inh -5, tim10-1 inh -1 and NLRP3 yeast inh 13.
COc1ccccc1NS(=O)(=O)c1cc(-c2cnc(C3CC3)o2)ccc1C was read as TIM10 inh -2, tim23-1 inh 45, tim10-1 inh 45*, NALP1 inh 16, SKKanGAS inh -5, NLRP3 yeast inh -11 and tim10-1 conf 12.
CN(C)c1ccc(/C=C/c2nc3ccccc3s2)cc1 was read as TIM10 inh 36, tim23-1 inh 25, tim10-1 inh 47*, NALP1 inh 12, SKKanGAS inh 47, NLRP3 yeast inh 24 and tim10-1 conf 56*.
For Cc1ccc(NC(=O)C2C3CCCCC32)cc1[N+](=O)[O-] (stereo not given) the results were TIM10 inh 6, tim23-1 inh 25, tim10-1 inh 19, NALP1 inh 8, SKKanGAS inh 12 and NLRP3 yeast inh 28.
`COc1ccc(C2C(C(=O)c3ccccc3)=C(C)Nc3nc4ccccc4n32)cc1OC` (stereo not given) gave TIM10 inh 5, tim23-1 inh 7, tim10-1 inh 5, NALP1 inh 38, SKKanGAS inh 13 and NLRP3 yeast inh 5.
Screening Cc1c(Cl)c([N+](=O)[O-])nn1Cc1ccc(C(=O)Nc2ccc(Cl)cn2)o1 returned TIM10 inh 38, tim23-1 inh 42, tim10-1 inh 47*, NALP1 inh 41, SKKanGAS inh 7, NLRP3 yeast inh 14 and tim10-1 conf 34*.
For CC(C)=CCc1c(O)ccc2c1OC(c1ccc(O)c(O)c1)CC2=O (stereo not given) the results were TIM10 inh 2, tim23-1 inh 9, tim10-1 inh 1, NALP1 inh -17, SKKanGAS inh 4 and NLRP3 yeast inh 23.
Screening O=C(Cc1cccs1)N1CCN=C1SCc1ccccc1Cl returned TIM10 inh 6, tim23-1 inh 22, tim10-1 inh 40*, NALP1 inh 4, SKKanGAS inh 7, NLRP3 yeast inh -10 and tim10-1 conf 34*.
`O=c1[nH]cnc2c1c(-c1ccccc1)cn2-c1ccccc1` gave TIM10 inh 24, tim23-1 inh 34, tim10-1 inh 34, NALP1 inh 12, SKKanGAS inh 5 and NLRP3 yeast inh -26.
For Cc1ccc2nc(C)c(C(=O)N/N=C/c3cccc([N+](=O)[O-])c3)cc2c1 the results were TIM10 inh 40, tim23-1 inh 30, tim10-1 inh 47*, NALP1 inh 10, SKKanGAS inh 0, NLRP3 yeast inh 1 and tim10-1 conf 45*.
For O=C(Nc1nnc(-c2ccccn2)o1)c1ccc(Br)cc1 the results were TIM10 inh 14, tim23-1 inh 29, tim10-1 inh 46*, NALP1 inh 10, SKKanGAS inh 6, NLRP3 yeast inh 14 and tim10-1 conf 29.
COC(=O)[C@@]1(Cc2ccccc2)[C@H]2C(=O)N(C)C(=O)[C@H]2[C@H]2CN=C(SCc3ccc(C#N)cc3)N21 was read as TIM10 inh -1, tim23-1 inh 39 and tim10-1 inh 21.
`C=CC(C)(C)c1c(O)c(CC=C(C)C)c(O)c2c(=O)c3ccc(O)c(O)c3oc12` gave TIM10 inh -1, tim23-1 inh 43, tim10-1 inh 44*, SKKanGAS inh 103*, NLRP3 yeast inh -4 and tim10-1 conf 29*.
Screening COc1cccc(N(C(=O)c2nc3nccc(C)n3n2)c2nc3ccccc3s2)c1 returned TIM10 inh 18, tim23-1 inh 31, tim10-1 inh 48*, NALP1 inh 32, SKKanGAS inh 5, NLRP3 yeast inh 5 and tim10-1 conf 24.
`Cc1c(C(=O)NCC2COc3ccccc3O2)oc2ccc(S(=O)(=O)N3CCOCC3)cc12` (stereo not given) gave TIM10 inh 27, tim23-1 inh 17, tim10-1 inh 42*, NALP1 inh 38, SKKanGAS inh 7, NLRP3 yeast inh 14 and tim10-1 conf 21.
For COc1ccc(C/C(C)=N/NC(=S)Nc2ccc(C(C)C)cc2)cc1 the results were TIM10 inh 10, tim23-1 inh 34, tim10-1 inh 40*, NALP1 inh 8, SKKanGAS inh -2, NLRP3 yeast inh 7 and tim10-1 conf 25.
For O=C(Cc1ccc(Cl)cc1)Nc1ccc(Br)cn1 the results were TIM10 inh 16, tim23-1 inh 31, tim10-1 inh 41*, NALP1 inh -2, SKKanGAS inh 3, NLRP3 yeast inh 8 and tim10-1 conf 16.
Cn1c(=O)n(C)c2cc(N3CCCCC3)c(NC(=O)c3cccc(Cl)c3)cc21 was read as TIM10 inh 3, tim23-1 inh 32, tim10-1 inh 42*, NALP1 inh 9, SKKanGAS inh 9, NLRP3 yeast inh 21 and tim10-1 conf -15.
For O=C1C2C(c3ccccc3)CC=CC2[C@H](c2ccc3ccccc3c2)N1Cc1ccccc1 (stereo not given in full) the results were TIM10 inh 3, tim23-1 inh 7, tim10-1 inh 46*, NALP1 inh 10, SKKanGAS inh 24, NLRP3 yeast inh 6 and tim10-1 conf 38*.
O=C(CNC1CCCCC1)Nc1cccc([N+](=O)[O-])c1 was read as TIM10 inh 0, tim23-1 inh 3, tim10-1 inh -4, SKKanGAS inh -3 and NLRP3 yeast inh 15.
Cc1cc(NCCCn2ccnc2)n2nc(-c3ccc(Cl)cc3)cc2n1 was read as TIM10 inh 13, tim23-1 inh 24, tim10-1 inh 23, NALP1 inh 3, SKKanGAS inh 8 and NLRP3 yeast inh 12.
For CC(C)OP(=O)(OC(C)C)C(Nc1ccccn1)c1ccc(F)cc1 (stereo not given) the results were TIM10 inh 1, tim23-1 inh 26, tim10-1 inh 46*, NALP1 inh 21, SKKanGAS inh -4, NLRP3 yeast inh -11 and tim10-1 conf 16.
`CCn1ccnc1CN1CCc2c([nH]c3ccccc23)C1C(C)(C)C` (stereo not given) gave TIM10 inh 35, tim23-1 inh 34, tim10-1 inh 47*, NALP1 inh 3, SKKanGAS inh 40, NLRP3 yeast inh 3 and tim10-1 conf 29.
For NC(=S)Nc1ccc(S(=O)(=O)c2ccc(NC(N)=S)cc2)cc1 the results were TIM10 inh 20, tim23-1 inh 18, tim10-1 inh -1, NALP1 inh -24, SKKanGAS inh 1 and NLRP3 yeast inh 11.
Screening Cc1ccc(C(=O)N/N=C/c2ccc([N+](=O)[O-])s2)cc1 returned TIM10 inh 25, tim23-1 inh 28, tim10-1 inh 21, NALP1 inh 10, SKKanGAS inh inconclusive and NLRP3 yeast inh 16.
`N#CCCCSc1nnc(CSc2nc3ccccc3s2)n1-c1ccccc1` gave TIM10 inh 20, tim23-1 inh 17, tim10-1 inh 29, NALP1 inh 7, SKKanGAS inh 5 and NLRP3 yeast inh 15.
Screening C/C(=N\OCC(=O)N/N=C/c1ccccc1)c1cccs1 returned TIM10 inh 28, tim23-1 inh 32, tim10-1 inh 15, NALP1 inh 10, SKKanGAS inh 0 and NLRP3 yeast inh 6.
